Screening data as filed in PubChem.
HT1080 IDH1KD tx = kills HT-1080 cells with IDH1 knockdown | HT-1080 IDH1 knockdown viability, ATP luminescence, 48 h | Potency, µM (series often up to 46.1 µM), for the others: at the top dose activity, negative = toxicity, hits mostly cytotoxic | 360,000 tested, 2% active | AID 686971;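 note: 0% = DMSO wells and -100% = cell-free medium wells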
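Knockdown cells (IDH1KD HT-1080) received compounds 2 h after plating at 750 cells/well and were kept 48 h at 37 °C in 5% FBS RPMI. A CellTiter-Glo luminescence read gave % activity for curve fitting.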
KB-V1 MDR tox = KB-V1 MDR subline cytotoxicity | 400,000 tested, 3.4% active | AID 1347076 | KB-V1 MDR cells viability, CellTiter-Glo, 72 h | Potency, µM (series often up to 46.1 µM), actives largely listed as cytotoxic; note: nearly all actives have a fitted effect of over 60% in size
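Cells of the MDR subline KB-V1 are plated, dosed with compound at multiple concentrations, and incubated 72 h at 37 degrees C; CellTiter-Glo is then added and luminescence read after 10 min.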
TDP1 cell CPT = growth inhibition of DT40 Tdp1-/-;hTDP1 cells with camptothecin (screen for TDP1 inhibitors) | chicken DT40 Tdp1-/-;hTDP1 cells + 20 nM CPT, ATP luminescence, 48 h | AID 686979 | Potency, µM (doses to about 46.2 µM), for inactives: top-dose activity change, negative = growth inhibition, usual class: inhibitors | 420,000 tested, 12% active; note: nearly all actives have a fitted effect of over 55% in size
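Chicken DT40 Tdp1-/- cells complemented with human TDP1, 400 cells/well, exposed to compounds plus 20 nM camptothecin for at least 48 h at 37 C; viability read as ATP content by CellTiter-Glo luminescence.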
DT40 TDP1 no CPT = qHTS for Inhibitors of human tyrosyl-DNA phosphodiesterase 1 (TDP1): qHTS in cells in absence of CPT | DT40 Tdp1-/- hTDP1 cells, no CPT, ATP luminescence, 48 h | Potency, µM (series often up to 46.2 µM), inactives show at the highest dose activity change, negative = growth inhibition, hits mostly inhibitors | 420,000 tested, 15% active | AID 686978, 2013; note: nearly all actives have a fitted effect of over 55% in size
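Growth of hTDP1-complemented DT40 Tdp1-knockout cells is measured by ATP luminescence after at least 48 hr compound exposure at 37 °C, with DMSO substituting for the 20 nM CPT used in the parallel screen.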
HT1080-NT tox = kills 2HG-producing HT-1080-NT fibrosarcoma cells | HT-1080-NT fibrosarcoma viability, CellTiter-Glo ATP luminescence, 48 h | Potency, µM (series often up to 46.1 µM), for inactives: at the highest dose activity, negative = less viability, most hits filed as cytotoxic | 360,000 tested, 1.6% active;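 note: NT is the 2HG producing partner of a matched IDH1 knockdown line; 0% = DMSO-treated cells and -100% = media-only wells without cells; nearly all actives have a fitted effect of over 55% in size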
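Read-out is CellTiter-Glo luminescence after 10 minutes at room temperature, following 48 hours' compound treatment of HT-1080-NT cells (750 cells/well, RPMI, 5% FBS, 37 degrees C).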
KB-3-1 tox = KB-3-1 parental cell cytotoxicity | KB-3-1 viability, CellTiter-Glo ATP luminescence, 72 h | Potency, µM (series often up to 46.1 µM), usual class: cytotoxic | 400,000 tested, 1.4% active; note: nearly all actives have a fitted effect of over 60% in size
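Cytotoxicity in the drug-sensitive parental line KB-3-1 was scored as loss of CellTiter-Glo luminescence following 72 h incubation with compound. Values come from curve fitting of normalized concentration-response data.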
The depositor's hits bear a star. Hits are enriched below; roughly 19% of the tested compounds scored in any of these assays. Calls come from the whole dose curve; as a rule, active = well fitted curve in the direction sought with a large enough effect; inconclusive = small, poorly fitted or top-dose-only effect, or another doubt; inactive = no such curve, though single readings can be large; an effect the other way counts as inactive or inconclusive. Unless noted, % is set by controls: 0 for no effect and ±100 for the full control effect; potency is the fitted concentration of half-maximal effect.

For Cc1ccc(-n2c(/C=C/c3ccc(Br)s3)nc3ccccc3c2=O)cc1 the results were KB-V1 MDR tox inactive, TDP1 cell CPT 23µM*, DT40 TDP1 no CPT 21µM* and KB-3-1 tox inconclusive.
`COCCCN1Cc2ccccc2C1=N` gave HT1080 IDH1KD tx 12%, KB-V1 MDR tox inactive, TDP1 cell CPT -3%, DT40 TDP1 no CPT -5%, HT1080-NT tox 0% and KB-3-1 tox inactive.
For O=S1(=O)N(Cc2ccccc2)CCCN1Cc1ccc(F)cc1Cl the results were KB-V1 MDR tox inactive, TDP1 cell CPT inconclusive, DT40 TDP1 no CPT inconclusive and KB-3-1 tox inactive.
Screening COC(=O)C1=C(c2ccccc2OCc2ccccc2)C[C@@H]2CC[C@H]1N2C(=O)NCCCOC(C)C returned HT1080 IDH1KD tx -8%, KB-V1 MDR tox inactive, TDP1 cell CPT 16µM*, DT40 TDP1 no CPT inconclusive, HT1080-NT tox 0% and KB-3-1 tox inactive.
For CC(=O)N1N=C2C3CCN(CC3)C2C1c1ccc(F)cc1 (stereo not given) the results were HT1080 IDH1KD tx inconclusive, KB-V1 MDR tox inactive, TDP1 cell CPT 3%, DT40 TDP1 no CPT inconclusive, HT1080-NT tox 3% and KB-3-1 tox inactive.
`Cc1cccc(NP(=O)(Oc2ccccc2F)Oc2ccccc2F)c1` gave HT1080 IDH1KD tx inconclusive, KB-V1 MDR tox 18µM*, TDP1 cell CPT inconclusive, DT40 TDP1 no CPT inconclusive, HT1080-NT tox -24% and KB-3-1 tox inconclusive.
`COc1ccc(C(=O)OC2C[C@H]3CC[C@@H](C2)N3O)cc1OC` (stereo not given in full) gave HT1080 IDH1KD tx -26%, KB-V1 MDR tox inactive, TDP1 cell CPT 17%, DT40 TDP1 no CPT -9%, HT1080-NT tox -24% and KB-3-1 tox inactive.
`Cc1cc(NC(=O)CCl)on1` gave HT1080 IDH1KD tx inconclusive, KB-V1 MDR tox inconclusive, TDP1 cell CPT inconclusive, DT40 TDP1 no CPT 9.2µM*, HT1080-NT tox inconclusive and KB-3-1 tox inactive.
Screening CC(=O)c1c(C)n(Cc2ccccc2)c2ccc(O)cc12 returned HT1080 IDH1KD tx -2%, KB-V1 MDR tox inactive, TDP1 cell CPT 16µM*, DT40 TDP1 no CPT 18µM*, HT1080-NT tox -13% and KB-3-1 tox inconclusive.
Nc1cc(C(=O)Nc2ccccc2F)ccc1N1CC2CC(C1)c1cccc(=O)n1C2 (stereo not given) was read as HT1080 IDH1KD tx -24%, KB-V1 MDR tox inactive, TDP1 cell CPT inconclusive, DT40 TDP1 no CPT inconclusive, HT1080-NT tox -18% and KB-3-1 tox inactive.
Screening CCOC(=O)/C(=N\Nc1ccccc1)N1CC1 returned HT1080 IDH1KD tx 10%, KB-V1 MDR tox inactive, TDP1 cell CPT 5%, DT40 TDP1 no CPT 2%, HT1080-NT tox 4% and KB-3-1 tox inactive.
Screening CCc1ccc(-n2nc(C)c3c2NC(=O)CSC3c2ccc(OC)cc2OC)cc1 (stereo not given) returned KB-V1 MDR tox inactive, TDP1 cell CPT 18µM*, DT40 TDP1 no CPT 23µM* and KB-3-1 tox inconclusive.
For O=C(c1csnn1)N1CCC2(CC1)CN(Cc1ccncc1)C2 the results were TDP1 cell CPT 7% and DT40 TDP1 no CPT -3%.
ClC=C(Cl)Cl was read as TDP1 cell CPT 6% and DT40 TDP1 no CPT 14%.
For Cc1nn(Cc2ccccc2Cl)c(C)c1C(=O)OCC(=O)NC1CCCC(C)C1C (stereo not given) the results were HT1080 IDH1KD tx 0%, KB-V1 MDR tox inconclusive, TDP1 cell CPT 21µM*, DT40 TDP1 no CPT 23µM*, HT1080-NT tox -1% and KB-3-1 tox inactive.
COc1cc(OC)c(OC)cc1CN1CCN(C(=O)COc2ccc3ccccc3c2)CC1 was read as HT1080 IDH1KD tx -6%, KB-V1 MDR tox inconclusive, TDP1 cell CPT inconclusive, DT40 TDP1 no CPT 26µM*, HT1080-NT tox -16% and KB-3-1 tox inactive.
For O=C(c1ccc2nc3ccc(Cl)cc3c(=O)n2c1)N1CCC2(CC1)OCCO2 the results were HT1080 IDH1KD tx -1%, KB-V1 MDR tox 21µM*, TDP1 cell CPT -28%, DT40 TDP1 no CPT -11%, HT1080-NT tox 11% and KB-3-1 tox inactive.
CCCCOP(=O)(c1ccc(N(C)C)cc1)C(Nc1ccccc1)c1ccccc1 (stereo not given) was read as HT1080 IDH1KD tx -18%, KB-V1 MDR tox 3.7µM*, TDP1 cell CPT 15µM*, DT40 TDP1 no CPT 21µM*, HT1080-NT tox -10% and KB-3-1 tox inconclusive.
For O=C(Nc1ccc(Cl)cc1)Nc1ccc(Cl)c(C(F)(F)F)c1 the results were TDP1 cell CPT 4.7µM* and DT40 TDP1 no CPT 3.3µM*.
`COC(=O)C1=C(c2ccc(OC)c(OC)c2)C[C@@H]2CC[C@H]1N2C(=O)NC(C)C` gave HT1080 IDH1KD tx 15%, KB-V1 MDR tox inactive, TDP1 cell CPT 9%, DT40 TDP1 no CPT -20%, HT1080-NT tox 10% and KB-3-1 tox inactive.
CCCCn1nnnc1C(CCc1ccccc1)N1CCC(n2c(=O)[nH]c3ccccc32)CC1 (stereo not given) was read as HT1080 IDH1KD tx inconclusive, KB-V1 MDR tox 4.1µM*, TDP1 cell CPT 12µM*, DT40 TDP1 no CPT 12µM*, HT1080-NT tox inconclusive and KB-3-1 tox inconclusive.
`Cc1nn(Cc2ccccc2Cl)c(C)c1C(=O)OCC(=O)N1CC(C)OC(C)C1` (stereo not given) gave HT1080 IDH1KD tx 1%, KB-V1 MDR tox inconclusive, TDP1 cell CPT -20%, DT40 TDP1 no CPT -26%, HT1080-NT tox -1% and KB-3-1 tox inactive.
COc1ccc(OC)c(N2C(=O)NC(=O)C3(Cc4cc(C)ccc4N(C)C3)C2=O)c1 (stereo not given) was read as HT1080 IDH1KD tx -7%, KB-V1 MDR tox inactive, TDP1 cell CPT inconclusive, DT40 TDP1 no CPT inconclusive, HT1080-NT tox -4% and KB-3-1 tox inactive.
For Cc1cccc(-n2c(/C=C\c3cccc(Br)c3)nc3ccccc3c2=O)c1 the results were KB-V1 MDR tox inactive, TDP1 cell CPT inconclusive, DT40 TDP1 no CPT inconclusive and KB-3-1 tox inactive.
Screening O=c1c2ccccc2nc(/C=C/c2ccc(O)cc2)n1-c1cccc(O)c1 returned HT1080 IDH1KD tx inconclusive, KB-V1 MDR tox inactive, TDP1 cell CPT inconclusive, DT40 TDP1 no CPT inconclusive, HT1080-NT tox -22% and KB-3-1 tox inactive.
